Screen size: about 390,000 compounds; about 17,000 (4.4%) were called active. Inconclusive results (about 8%) are left out. Calls come from the whole dose curve; as a rule, active = well fitted inhibition curve with a large enough effect; inconclusive = small, poorly fitted or top-dose-only effect; inactive = no such curve, though single readings can be large or run the other way. The list comes from a sample in which actives are over-represented; it also holds similar structures and randomly drawn compounds.
% is set by controls: 0 for no effect and ±100 for the full control effect; potency is the fitted concentration of half-maximal effect.

This test deals with Lysine-specific demethylase 4A (Homo sapiens) (UniProt O75164). Nature of the test: qHTS Assay for Inhibitors of JMJD2A-Tudor Domain. Note: nearly all actives have a fitted effect of over 50% in size. The conditions noted are these: AlphaScreen JMJD2A-Tudor / H3K4me3 peptide binding; series mostly up to 114 µM; activity change, negative = inhibition: at the top concentration. For orientation: Quantitative high-throughput screening tests each substance at several concentrations.
Chain of Lysine-specific demethylase 4A (Homo sapiens) (O75164 whole entry, looked up, the tested form may be a part): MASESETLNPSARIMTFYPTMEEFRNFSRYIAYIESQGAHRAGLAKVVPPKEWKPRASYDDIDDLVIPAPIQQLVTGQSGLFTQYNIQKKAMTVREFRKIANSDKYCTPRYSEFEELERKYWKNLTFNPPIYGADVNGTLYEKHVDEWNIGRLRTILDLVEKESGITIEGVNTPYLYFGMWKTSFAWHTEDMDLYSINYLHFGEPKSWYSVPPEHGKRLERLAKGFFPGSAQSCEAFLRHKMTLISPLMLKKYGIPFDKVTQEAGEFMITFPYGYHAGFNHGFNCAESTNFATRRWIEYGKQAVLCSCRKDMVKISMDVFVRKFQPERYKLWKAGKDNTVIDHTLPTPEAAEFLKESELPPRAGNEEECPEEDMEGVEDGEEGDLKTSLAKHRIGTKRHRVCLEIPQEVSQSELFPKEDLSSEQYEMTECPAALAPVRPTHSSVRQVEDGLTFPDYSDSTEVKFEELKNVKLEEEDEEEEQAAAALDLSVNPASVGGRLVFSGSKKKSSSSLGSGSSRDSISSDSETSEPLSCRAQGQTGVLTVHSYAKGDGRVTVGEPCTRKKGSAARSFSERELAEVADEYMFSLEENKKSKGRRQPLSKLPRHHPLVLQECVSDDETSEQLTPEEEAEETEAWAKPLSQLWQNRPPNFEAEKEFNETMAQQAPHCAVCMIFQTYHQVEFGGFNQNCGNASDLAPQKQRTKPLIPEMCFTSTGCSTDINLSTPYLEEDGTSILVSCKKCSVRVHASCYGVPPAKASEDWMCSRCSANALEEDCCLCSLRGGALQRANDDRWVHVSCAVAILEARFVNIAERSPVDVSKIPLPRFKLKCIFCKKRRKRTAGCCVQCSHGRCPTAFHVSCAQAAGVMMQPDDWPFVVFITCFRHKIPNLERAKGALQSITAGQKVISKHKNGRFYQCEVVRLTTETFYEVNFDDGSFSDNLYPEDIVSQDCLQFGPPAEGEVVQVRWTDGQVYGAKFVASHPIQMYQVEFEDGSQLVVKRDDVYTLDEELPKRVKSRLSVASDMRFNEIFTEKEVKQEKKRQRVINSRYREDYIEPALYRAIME
On to `CCCN1C(=O)C(O)(CC(=O)c2ccc(CC)cc2)c2cc(Br)ccc21` (stereo not drawn), for which the “activity change, negative = inhibition” value was -26.8% (inactive).

Turning to `COc1cc(C2/C(=C(\O)c3ccc4c(c3)CC(C)O4)C(=O)C(=O)N2Cc2ccco2)ccc1O` (stereo not drawn), the “activity change, negative = inhibition” value was -24.3% (inactive).

In the case of `Cc1ccc(-c2nnc3c4ccccc4c(C)nn23)cc1NC(=O)c1cccc(Br)c1`, the “activity change, negative = inhibition” value is -3.78% (inactive).

Regarding `CCOc1cc2[nH]c(=O)n(Cc3ccc(C(=O)NCCCN4CCCC4=O)cc3)c(=O)c2cc1OCC`, the “activity change, negative = inhibition” value was -12.8% (inactive).

Regarding `Cc1ccc(CSCC2Nc3ccc(C(=O)N4CCN(c5ccc(F)cc5)CC4)cc3NC2=O)cc1` (stereo not drawn), the Potency is 22.4 µM (active).

Take `COc1ccc(OCC(=O)NNC(=O)C2CCC2)cc1`: the “activity change, negative = inhibition” value is 3.76% (inactive).

As for `CCCN(CCC)c1nc2c(C)cccn2c(=O)c1/C=C1/SC(=S)N(Cc2ccco2)C1=O`, the Potency was 35.5 µM (active).

Regarding `O=C(Nc1cc(C(F)(F)F)ccc1Cl)c1ccc2c(c1)CCN2S(=O)(=O)c1ccccc1`, the “activity change, negative = inhibition” value was 3.14% (inactive).

Take `Cc1ccc(CCNC(=O)c2ccc3c(c2)nc2n3CCC(C)C2)cc1` (stereo not drawn): the “activity change, negative = inhibition” value is -11% (inactive).

As to `COc1ccc(C(=O)NNC(=O)c2cc(C)[nH]n2)cc1`, the “activity change, negative = inhibition” value was -4.35% (inactive).

For the compound `COc1cccc(CNCc2ccc3c(c2)OCO3)c1`, the Potency was 1.78 µM (active).

As for `O=[N+]([O-])c1ccccc1/C=C/CN1CCC(O)CC1`, the Potency was 8.91 µM (active).

On to `CC(C)(C)NS(=O)(=O)c1ccc(NC(=O)NC2CCCCC2)cc1`, for which the “activity change, negative = inhibition” value was -9.35% (inactive).

Regarding `COc1ccccc1C(=O)N1CCN=C1SCc1cccnc1`, the “activity change, negative = inhibition” value is 0.331% (inactive).

As for `Cc1cc(N2C(=O)C(O)=C(C(=O)c3ccc(C)o3)C2c2ccc(OCc3ccccc3)cc2)no1` (stereo not drawn), the Potency is 44.7 µM (active).

For the compound `NNC(=O)CSc1nnc(-c2ccccc2)n1-c1ccccc1`, the “activity change, negative = inhibition” value was -15.9% (inactive).

Take `O=C(NCc1ccc(Cl)cc1)c1ccc2c(c1)nnn2C1CCCC1`: the “activity change, negative = inhibition” value was -7.14% (inactive).

Turning to `COc1ccc(Cl)cc1-n1c(CCC(=O)O)ccc1-c1ccc(C)cc1`, the “activity change, negative = inhibition” value is -35.3% (inactive).

Consider `O=C(Nc1nnc(-c2ccccc2F)s1)c1ccccc1F`, for which the “activity change, negative = inhibition” value is -11% (inactive).

Consider `COc1ccc(N2CCN(C(=O)c3c(C)oc4nc(C)nc(N5CCCC5)c34)CC2)cc1`, for which the “activity change, negative = inhibition” value is -15.2% (inactive).

With `Cc1cccc(CSc2nc3ccncc3n2Cc2ccc(C(=O)O)cc2)c1`, the “activity change, negative = inhibition” value was -4% (inactive).

In the case of `CCCCOc1ccc(N(CC(=O)NCC2CCCO2)C(=O)CCC(=O)Nc2cc(C)ccn2)cc1` (stereo not drawn), the Potency was 70.8 µM (active).

`COCCCNC(=O)C1CC(=O)N(CCc2ccccc2)C1` (stereo not drawn): the “activity change, negative = inhibition” value was -5.84% (inactive).

For `CCCCC(=O)NC(c1ccc(OC)c(OC)c1)c1ccc2cccnc2c1O` (stereo not drawn), the Potency is 56.2 µM (active).

As for `COc1ccc(C2C(=O)N(C3CCCCC3)CC(=O)N2Cc2ccccc2Cl)cc1OC` (stereo not drawn), the “activity change, negative = inhibition” value was -23.9% (inactive).

As to `Cc1ccc(-c2ccc(/C=C(\C#N)C(N)=S)o2)c([N+](=O)[O-])c1`, the Potency is 14.1 µM (active).

For the compound `CCN(CC)c1nn2c(=O)c(C(=O)NCCc3ccccc3)cnc2s1`, the “activity change, negative = inhibition” value is -12% (inactive).

As to `CC(=O)OCC(NC(=O)C(Cc1ccccc1)NC(=O)OC(C)(C)C)C1OC(n2ccc(=O)[nH]c2=O)C(OC(C)=O)C1OC(C)=O` (stereo not drawn), the “activity change, negative = inhibition” value is 2.76% (inactive).

On to `CCCS(=O)(=O)Nc1cccc(-c2cn3ccsc3n2)c1`, for which the “activity change, negative = inhibition” value was -14.9% (inactive).

In the case of `Cc1cc(NC(=O)[C@H](C)NC(=O)c2ccco2)ccc1Br`, the “activity change, negative = inhibition” value was -13% (inactive).

For `CCCCc1nnc(NC(=O)CSc2nc(C)cc(=O)[nH]2)s1`, the “activity change, negative = inhibition” value was -18.6% (inactive).

Regarding `COc1ccc(CNC(=O)c2cc3c(=O)[nH]c4ccc(C)cc4c3s2)c(OC)c1`, the “activity change, negative = inhibition” value was -7.27% (inactive).

Turning to `COc1ccc(S(=O)(=O)N2CCN(c3ccc(F)cc3)CC2)cc1-c1noc(C)n1`, the “activity change, negative = inhibition” value was -15.1% (inactive).

Turning to `Cc1cc(Br)ccc1NC(=O)Cn1cnc2sc(C)c(S(=O)(=O)N3CCN(C)CC3)c2c1=O`, the “activity change, negative = inhibition” value was -7.85% (inactive).

Consider `CCc1nn(CC(=O)Nc2cc(C)cc(C)c2)c(=O)c2cc3sccc3n12`, for which the “activity change, negative = inhibition” value was -14.9% (inactive).

On to `Cc1ccc(C)c(N2CCN(C(=O)Cn3ncc4c(=O)oc5ccc(C)cc5c43)CC2)c1`, for which the “activity change, negative = inhibition” value was -6.62% (inactive).

Turning to `COc1ccc(N2CCN(C(=O)CSc3nnc4ncccn34)CC2)cc1`, the “activity change, negative = inhibition” value is -19.9% (inactive).

Take `CCOc1cccc(CC(=O)N2CCc3c([nH]c4ccccc34)C2c2ccc(OC)cc2)c1OCC` (stereo not drawn): the “activity change, negative = inhibition” value was -31.5% (inactive).

On to `COc1cc2ccccc2cc1C(=O)Nc1cccc(-c2nc3ccccc3o2)c1`, for which the “activity change, negative = inhibition” value was -10.8% (inactive).

For the compound `CCn1c(Cc2cccs2)nnc1SCC(=O)c1ccc(C)cc1`, the “activity change, negative = inhibition” value was -28.2% (inactive).

With `CCCOc1ccc(C(=O)Nc2ccc3oc(-c4cccc(Cl)c4Cl)nc3c2)cc1`, the “activity change, negative = inhibition” value was -1.63% (inactive).

`Cc1ccc(CNC(=O)c2cccnc2Cl)cc1`: the “activity change, negative = inhibition” value was -11.1% (inactive).

On to `COc1ccc(NC(=O)CCCc2nnc3n(CCC(C)C)c(=O)c4sccc4n23)c(OC)c1`, for which the “activity change, negative = inhibition” value was -32.6% (inactive).

Turning to `CCOc1ccc(NC(=O)c2c(NC(=O)Cc3ccccc3)sc3c2CCC(C)C3)cc1` (stereo not drawn), the “activity change, negative = inhibition” value is -34% (inactive).

For `COC(C(=O)Nc1ccc(C(C)=O)cc1)c1ccccc1` (stereo not drawn), the “activity change, negative = inhibition” value was -6.88% (inactive).

In the case of `Cc1ccc(C)c(N2CCN(CCCNC(=O)Nc3ccc(Cl)cc3)CC2)c1`, the “activity change, negative = inhibition” value is -24% (inactive).

`CCC(=O)N1CCc2cc(CNC(=O)Nc3ccccc3Cl)ccc21`: the “activity change, negative = inhibition” value is -14.4% (inactive).

Consider `Cc1ccc(-c2cc(C(=O)NC3CCN(Cc4ccccc4)CC3)c3ccccc3n2)cc1`, for which the “activity change, negative = inhibition” value is -14.5% (inactive).

On to `COc1cccc(NC(=O)Cn2c(=O)cc(C)c3c(C)nn(-c4cccc(F)c4)c32)c1`, for which the “activity change, negative = inhibition” value was -6% (inactive).

As to `Cc1ccccc1C(=O)NCc1nc(-c2ccc(Cl)cc2)no1`, the “activity change, negative = inhibition” value was -14.9% (inactive).

Consider `O=C(Nc1ccc(OC(F)(F)F)cc1)c1cc2c(=O)n3ccccc3nc2s1`, for which the “activity change, negative = inhibition” value is -18.1% (inactive).

Take `O=S(=O)(NCC(c1ccccc1)N1CCc2ccccc21)c1ccccc1` (stereo not drawn): the Potency is 22.4 µM (active).

Consider `O=C(NC1(C(F)(F)F)N=C(c2ccccc2)N(C2CCCCC2)C1=O)c1ccccc1F` (stereo not drawn), for which the “activity change, negative = inhibition” value is -15.3% (inactive).

Take `COC(=O)c1cc(NC(=O)c2sc3ccccc3c2Cl)cc(C(=O)OC)c1`: the “activity change, negative = inhibition” value was -8.5% (inactive).

On to `Cc1ccc(Nc2nnc(-c3ccc(C)c(S(=O)(=O)N4CCCCC4)c3)c3ccccc23)cc1`, for which the “activity change, negative = inhibition” value was -1.31% (inactive).

For the compound `O=C(Nc1ccccc1)Oc1cccc2cccnc12`, the Potency is 15.8 µM (active).

As to `O=S(=O)(c1ccccc1)c1nc(-c2ccc(Cl)cc2Cl)oc1N1CCCCC1`, the “activity change, negative = inhibition” value was -30.6% (inactive).

For `CCC(=O)Nc1nnc(S(=O)(=O)N(CC(C)C)c2ccccc2)s1`, the “activity change, negative = inhibition” value was -3.73% (inactive).

Take `O=C(CN1CCCCCC1)Nc1ccc(Br)cc1[N+](=O)[O-]`: the Potency was 44.7 µM (active).

Turning to `COc1cccc(NC(=O)CN(C)C(=O)/C=C/c2cn(-c3ccccc3)nc2-c2cccs2)c1`, the “activity change, negative = inhibition” value is -21.9% (inactive).

For the compound `CCCCCCC1(C)NC(c2ccc3c(c2)OCO3)=CC(c2ccccc2O)N1` (stereo not drawn), the “activity change, negative = inhibition” value is -14.6% [at 57.1 µM] (inactive).

Take `COc1ccc(C2/C(=C(/O)c3ccc(OC(C)C)cc3)C(=O)C(=O)N2CCCN2CCOCC2)cc1` (stereo not drawn): the “activity change, negative = inhibition” value was -6.85% (inactive).

As for `COC(=O)c1ccc(N2CCOCC2)c(NC(=O)c2ccc3c(c2)OCCO3)c1`, the “activity change, negative = inhibition” value is -0.69% (inactive).

The values above are taken from PubChem BioAssay AID504339 (National Center for Advancing Translational Sciences (NCATS), 2011).
